ST2 IL33 inh – IL1RL1 inhibition | Q01638 | AlphaLISA ST2-Fc/biotin-IL-33 interaction, 1 h | inhibition, % for hits at 17 µM | actives 2.3% (n = 78,000) | AID 1259354; in the data active means inhibition above about 30%
Target sequence (Q01638 whole entry, looked up): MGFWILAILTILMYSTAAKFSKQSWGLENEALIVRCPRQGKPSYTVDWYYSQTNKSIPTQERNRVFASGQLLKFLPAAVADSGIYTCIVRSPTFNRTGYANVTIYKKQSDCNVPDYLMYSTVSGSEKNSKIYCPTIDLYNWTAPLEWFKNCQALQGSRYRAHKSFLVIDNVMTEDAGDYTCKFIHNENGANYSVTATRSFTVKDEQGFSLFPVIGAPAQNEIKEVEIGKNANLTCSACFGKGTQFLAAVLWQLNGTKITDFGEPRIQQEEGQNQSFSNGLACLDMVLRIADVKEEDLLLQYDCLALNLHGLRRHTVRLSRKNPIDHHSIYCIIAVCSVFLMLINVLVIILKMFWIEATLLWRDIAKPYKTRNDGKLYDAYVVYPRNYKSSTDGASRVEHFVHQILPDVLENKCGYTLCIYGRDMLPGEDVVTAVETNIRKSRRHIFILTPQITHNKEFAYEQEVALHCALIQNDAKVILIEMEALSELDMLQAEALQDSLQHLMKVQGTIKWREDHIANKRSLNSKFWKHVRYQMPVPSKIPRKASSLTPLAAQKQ
Active calls of the source: *. Many of the other results were omitted from the sample, so hits are more common in it than they were.

What do the screens show for `COc1cccc(NC(=O)CSc2c3c(nc4ccccc24)CCC3)c1`?
ST2 IL33 inh: inactive

What do the screens show for `CC1=CC[C@@H]2CN(C(=O)Cc3c(C)nc(C)[nH]c3=O)C[C@@H]2C1`?
ST2 IL33 inh: inactive

How did O=[N+]([O-])c1ccc(C2Nc3cc(Cl)cc(Cl)c3C3C=CCC32)cc1 (stereo not given) do in these assays?
ST2 IL33 inh: 32%*

What do the screens show for `NNC(=O)C(=O)Nc1nc(-c2ccc(Cl)cc2)cs1`?
ST2 IL33 inh: inactive

Results for C[C@@H](NC(=O)/C(C#N)=C/c1ccc(O)c(O)c1)c1ccccc1 ?
ST2 IL33 inh: 58%*

How did Nc1ccc(-c2cc(-c3ccccc3)nc(-c3ccc(N)cc3)n2)cc1 do in these assays?
ST2 IL33 inh: inactive

What do the screens show for `COc1ccc(C2CCN(Cc3ccc(Sc4nncn4C)o3)c3ccccc3S2)cc1C` (stereo not given)?
ST2 IL33 inh: 31%*

Results for O=C(Nc1nnc(CSCc2ccccc2)s1)c1cccs1 ?
ST2 IL33 inh: inactive

How did CCOc1ccc(NC(=O)COc2ccc(Cl)cc2)cc1 do in these assays?
ST2 IL33 inh: inactive

What do the screens show for `O=C1N(CN2CCN(Cc3ccccc3)CC2)c2ccccc2C12OCC(CO)([N+](=O)[O-])CO2` (stereo not given)?
ST2 IL33 inh: inactive

Results for CC(C)Cn1nc(C(=O)N2CCCC2)c2c1CCC(NCCc1cccs1)C2 (stereo not given) ?
ST2 IL33 inh: inactive

How did Clc1ccc(-c2nnc3ccc(Cl)nn23)cc1 do in these assays?
ST2 IL33 inh: inactive

Results for N#CC1(C#N)C2CCCCCCCCCCC23OC(=N)C1(C#N)C(c1ccncc1)O3 (stereo not given) ?
ST2 IL33 inh: inactive

What do the screens show for `COc1cc(C(=O)Nc2nc(-c3ccc4c(c3)OCO4)cs2)cc(OC)c1OC`?
ST2 IL33 inh: inactive

How did C(=C\c1ccccc1)/Sc1ccc2ccccc2n1 do in these assays?
ST2 IL33 inh: 34%*

How did O=C(O)c1ccc(C(=O)NCc2ccco2)c(C(=O)O)c1 do in these assays?
ST2 IL33 inh: inactive

How did CCC(C)NC(=O)c1ccc(NC(=O)Cn2c(=O)oc3ccccc32)cc1 (stereo not given) do in these assays?
ST2 IL33 inh: inactive

Results for Cc1ccc(N2NC(=O)/C(=C/c3ccc(OCc4ccccc4)cc3)C2=O)cc1Cl ?
ST2 IL33 inh: inactive

Results for CC(=O)C1=NN(c2ccccc2)C2C(=O)N(c3ccc(C)cc3)C(=O)C12 (stereo not given) ?
ST2 IL33 inh: inactive

How did Cc1ccc2oc(-c3ccc(NC(=O)c4cccc([N+](=O)[O-])c4)cc3)nc2c1 do in these assays?
ST2 IL33 inh: inactive

How did OCCN1CCN(CC(O)COc2ccc(C3CCCCC3)cc2)CC1 (stereo not given) do in these assays?
ST2 IL33 inh: inactive

Results for CCc1ccc(N2C(=O)Nc3ccc(Br)cc3C2(O)C(=O)NC(C)C)cc1 (stereo not given) ?
ST2 IL33 inh: inactive

Results for CC(=O)N(CN1C(=O)c2ccccc2C1=O)c1ccc(F)cc1 ?
ST2 IL33 inh: inactive

Results for CC(=O)Nc1ccc2cccc(O)c2n1 ?
ST2 IL33 inh: inactive

Results for Cc1cc2ccccc2c(=O)n1CC(=O)NCC(=O)NCCC1=CCCCC1 ?
ST2 IL33 inh: inactive

Results for CCN(CCNC(=O)CN1C(=O)/C(=C/c2ccccc2F)Sc2ccccc21)c1ccccc1 ?
ST2 IL33 inh: 42%*

How did CCc1nc(Cn2cnc(-c3ccccc3)c2-c2cc(C)[nH]n2)cs1 do in these assays?
ST2 IL33 inh: inactive

What do the screens show for `Cc1cc(Nc2ccc(O)cc2)n2c(nc3ccccc32)c1C#N`?
ST2 IL33 inh: 33%*

Results for Cn1ncc2c(NCc3n[nH]c4c3CCCCC4)nc(-c3cccnc3)nc21 ?
ST2 IL33 inh: inactive

How did CCCCS(=N)(=O)CCC(N)C(=O)O (stereo not given) do in these assays?
ST2 IL33 inh: inactive

How did O=[N+]([O-])c1cccc(Nc2ccccc2)c1 do in these assays?
ST2 IL33 inh: 33%*

How did Cc1occc1C(=O)NCc1cccnc1N(C)C do in these assays?
ST2 IL33 inh: inactive

What do the screens show for `Oc1ccccc1C1=NNC(c2ccc(Br)cc2)C1` (stereo not given)?
ST2 IL33 inh: inactive

Results for CCOC(=O)CCCN(Cc1ccc(F)cc1)S(=O)(=O)c1c(C)cc(C)cc1C ?
ST2 IL33 inh: inactive

How did CC1CCCC2(C1)C(C#N)=C(SCC(=O)Nc1ccc(Br)cc1)NC(=O)C2C#N (stereo not given) do in these assays?
ST2 IL33 inh: inactive

How did c1ccc(CCn2c3ccccc3c3nnc(SCCN4CCOCC4)nc32)cc1 do in these assays?
ST2 IL33 inh: inactive

Results for C=CCN(Cc1ccc(C(F)(F)F)nc1)Cc1ccccc1OC ?
ST2 IL33 inh: inactive

Results for Oc1c(Br)cc(C=Nc2ccc(N3CCOCC3)cc2)c(O)c1Br ?
ST2 IL33 inh: 52%*

Results for O=C(C1CCCC1)N1CCN(c2cccc(Cl)c2)CC1 ?
ST2 IL33 inh: inactive

Results for Cc1cc(N2C(=O)c3ccc([N+](=O)[O-])cc3C2=O)no1 ?
ST2 IL33 inh: inactive

Results for O=[N+]([O-])c1cccc(C(=Nc2ccccc2)NO)c1 ?
ST2 IL33 inh: inactive

What do the screens show for `CC(=O)N(C1=C(NC2CCCCC2)C(=O)c2ccccc2C1=O)c1ccc(F)c(F)c1`?
ST2 IL33 inh: 45%*

How did CCCS(=O)(=O)c1c(S(=O)(=O)CCC)c2c(C)cccn2c1C(=O)c1ccccc1 do in these assays?
ST2 IL33 inh: inactive

Results for COc1ccc(CCNc2oc(COc3ccccc3C)nc2C#N)cc1 ?
ST2 IL33 inh: 38%*

What do the screens show for `CSc1cccc(NC(=O)Nc2c(C)nc3nc(C)[nH]n3c2=O)c1`?
ST2 IL33 inh: inactive

How did COc1ccc2cccc(O)c2n1 do in these assays?
ST2 IL33 inh: inactive

What do the screens show for `Cc1ccc(C)c(NCC(O)Cn2c(C)c(C)c3ccccc32)c1` (stereo not given)?
ST2 IL33 inh: inactive

How did Cc1ccc2cc3cc(C(=O)NCCN(C)C)sc3nc2c1 do in these assays?
ST2 IL33 inh: inactive

What do the screens show for `O=C(c1ccc2nc3ccccc3c(=O)n2c1)N1CCN(Cc2ccc3c(c2)OCO3)CC1`?
ST2 IL33 inh: inactive

How did O=C(CN1C(=O)/C(=C/c2ccccc2F)Sc2ccccc21)NCc1ccccc1Cl do in these assays?
ST2 IL33 inh: inactive

Results for Cn1c(=O)[nH]c(=O)c2c1nc(N1CCCCCC1)n2CCSc1nnnn1-c1ccccc1 ?
ST2 IL33 inh: inactive

How did CC1=NN(c2ccccc2)C(=O)/C1=C/c1cccc(Br)c1 do in these assays?
ST2 IL33 inh: inactive

What do the screens show for `COc1ccc(NC(=O)CSc2nc3ccccc3s2)cc1OC`?
ST2 IL33 inh: inactive

How did Cc1ccc2[nH]c3c(c2c1)CCCC3NCc1ccc(F)cc1 (stereo not given) do in these assays?
ST2 IL33 inh: 32%*

What do the screens show for `CCN1CCN(c2cc(C)c3cc(NC(=O)CCC(=O)N4CCCC(C)C4)ccc3n2)CC1` (stereo not given)?
ST2 IL33 inh: inactive

What do the screens show for `CCN(CC)CCNc1nc2c(c(=O)n(C)c(=O)n2C)n1Cc1c(Cl)cccc1Cl`?
ST2 IL33 inh: inactive

What do the screens show for `CC1CCCN(CCCNS(=O)(=O)c2cccc3nsnc23)C1` (stereo not given)?
ST2 IL33 inh: inactive

What do the screens show for `CC(C(=O)NC1CCCC1)N(c1ccccc1)S(C)(=O)=O` (stereo not given)?
ST2 IL33 inh: inactive

Screening results (PubChem BioAssay)
